Where “and” joins values, the source holds several entries; their conditions need not be identical. Identical values can stand only once. In all, about 5,500 compounds went through this assay and about 2,000 (36%) were called active. Not shown: some 18% with an inconclusive outcome. Rule as the data show it: active = normalized growth mostly below about 0.91 (no sharp cut-off); inconclusive = no clear call, values can overlap the other calls; inactive = mostly above about 0.92. Some of the results follow.
Test: chemical genetic growth profiling, strain panel (AID 1159580);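 also: tested at 20 µM; growth read once vehicle control cultures reached saturation at 30 °C; 1 = growth at the plate median or of vehicle wells; lower values mean less growth of the strain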
Details: S. cerevisiae deletion strains, growth OD

Measured: normalized growth

COc1cc([C@H]2Oc3cc([C@H]4Oc5cc(O)cc(O)c5C(=O)[C@@H]4O)ccc3O[C@@H]2CO)ccc1O
inactive: locus YAL013W, strain DEP1, hits give low values 1 | locus YAL021C, strain ccr4, hits give low values 0.987 | locus YAL026C, strain drs2, hits give low values 1 | locus YAL030W, strain snc1, hits give low values 1.01 | locus YBL061C, strain skt5, hits give low values 1.01 | locus YBR009C, strain hhf1, hits give low values 1 | locus YBR021W, strain FUR4, hits give low values 1.06 | locus YBR023C, strain chs3, hits give low values 1.01 | locus YBR171W, strain sec66, hits give low values 1.02 | locus YBR229C, strain ROT2, hits give low values 0.991 | locus YBR231C, strain swc5, hits give low values 1.02 | locus YBR279W, strain paf1, hits give low values 1.01 | locus YCL011C, strain gbp2, hits give low values 1 | locus YCL016C, strain dcc1, hits give low values 0.992 | locus YCL029C, strain bik1, hits give low values 0.97 | locus YCL061C, strain MRC1, hits give low values 1.01 | locus YCL069W, strain vba3, hits give low values 1.01 | locus YCR088W, strain abp1, hits give low values 1.01 | locus YDL005C, strain med2, hits give low values 1.01 | locus YDL035C, strain GPR1, hits give low values 0.987 | locus YDL040C, strain nat1, hits give low values 1.01 | locus YDL074C, strain BRE1, hits give low values 0.986 | locus YDL101C, strain DUN1, hits give low values 0.989 | locus YDL134C, strain PPH21, hits give low values 1.01 | locus YDL185W, strain tfp1, hits give low values 0.964 | locus YDL192W, strain arf1, hits give low values 0.97 | locus YDR001C, strain nth1, hits give low values 1.01 | locus YDR069C, strain doa4, hits give low values 0.998 | locus YDR101C, strain arx1, hits give low values 0.976 | locus YDR137W, strain rgp1, hits give low values 0.996 | locus YDR150W, strain NUM1, hits give low values 0.969 | locus YDR159W, strain sac3, hits give low values 0.997 | locus YDR162C, strain NBP2, hits give low values 1.02 | locus YDR195W, strain ref2 1.02 | locus YDR297W, strain sur2, hits give low values 1.02 | locus YDR318W, strain mcm21, hits give low values 0.97 | locus YDR334W, strain swr1, hits give low values 1.01 | locus YDR335W, strain msn5, hits give low values 1 | locus YDR388W, hits give low values 0.984 | locus YDR392W, strain spt3, hits give low values 0.955 | locus YDR502C, strain sam2, hits give low values 0.977 | locus YEL003W, strain gim4, hits give low values 1.01 | locus YEL037C, strain rad23, hits give low values 1.01 | locus YEL061C, strain CIN8 (second series), hits give low values 1.02 | locus YEL061C, strain CIN8, hits give low values 1 | locus YER015W, strain faa2, hits give low values 1 | locus YER016W, strain bim1, hits give low values 1.01 | locus YER110C, hits give low values 0.958 | locus YER111C, strain swi4, hits give low values 1 | locus YER155C, strain BEM2 (second series), hits give low values 1.03 | locus YER155C, strain BEM2, hits give low values 1.02 | locus YER167W, strain BCK2, hits give low values 0.992 | locus YFR010W, strain ubp6, hits give low values 0.995 | locus YGL078C, strain dbp3, hits give low values 0.965 | locus YGL086W, strain mad1, hits give low values 0.975 | locus YGL167C, strain pmr1, hits give low values 1.01 | locus YGL173C, strain kem1, hits give low values 1.01 | locus YGL227W, strain vid30, hits give low values 1.01 | locus YGL240W, strain doc1, hits give low values 1.03 | locus YGL248W, strain PDE1, hits give low values 1.01 | locus YGL253W, strain hxk2, hits give low values 0.989 | locus YGR078C, strain PAC10, hits give low values 0.989 | locus YGR135W, strain pre9, hits give low values 0.987 | locus YGR229C, strain SMI1, hits give low values 1.01 | locus YGR252W, strain gcn5, hits give low values 0.961 | locus YHR013C, strain ard1, hits give low values 1 | locus YHR027C, strain rpn1, hits give low values 1 | locus YHR030C, strain SLT2, hits give low values 0.999 and 1.02 | locus YHR079C, strain IRE1 (second series), hits give low values 0.984 | locus YHR079C, strain IRE1, hits give low values 0.996 | locus YHR094C, strain hxt1, hits give low values 0.971 | locus YHR129C, strain ARP1, hits give low values 1 | locus YHR142W, strain chs7, hits give low values 0.997 | locus YHR200W, strain rpn10, hits give low values 0.959 | locus YIL066C, strain RNR3, hits give low values 0.968 | locus YIL073C, strain SPO22, hits give low values 0.906 | locus YIL125W, strain kgd1, hits give low values 0.987 | locus YIR030C, strain dcg1, hits give low values 0.981 | locus YJL092W, strain hpr5, hits give low values 1.01 | locus YJL095W, strain BCK1 (second series), hits give low values 1.02 | locus YJL095W, strain BCK1, hits give low values 0.998 and 0.981 | locus YJL115W, strain asf1, hits give low values 1.01 | locus YJL129C, strain trk1, hits give low values 1.03 | locus YJL134W, strain LCB3, hits give low values 1 | locus YJL154C, strain vps35, hits give low values 1.01 | locus YJL164C, strain tpk1, hits give low values 0.989 | locus YJL166W, strain qcr8, hits give low values 1.01 | locus YJL168C, strain set2, hits give low values 0.98 | locus YJL187C, strain SWE1 (second series), hits give low values 0.988 | locus YJL187C, strain SWE1, hits give low values 1.01 | locus YJR043C, strain POL32, hits give low values 0.998 | locus YJR066W, strain TOR1, hits give low values 0.954
